An excerpt weighted towards active compounds, which were near 3.3% of everything screened.
PLK1 kinase inh: PLK1 (human) kinase inhibition | P53350 | recombinant PLK1 kinase, TR-FRET peptide phosphorylation | inhibition, % at 10 µM | actives 0.53% (n = 97,000) | AID 619;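 active means inhibition of 50% or more in the single-concentration screen; inactive means inhibition below 50%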;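 further: 0% = DMSO max control and 100% = H-89 dihydrochloride min control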
PLK1 PBD inh: blocks phosphopeptide binding to human Plk1 polo box domain. P53350. actives 0.13% (n = 97,000). AID 693. Plk1 PBD phosphopeptide binding, fluorescence polarization. inhibition, %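 (tested at about 20 µM)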; in the data active means inhibition above about 34%, passing the limit was not always enough
ERb coact inh: blocks coactivator binding to human estrogen receptor beta; TR-FRET ER-beta LBD / SRC1-Cy5 peptide binding; receptor agonist-loaded with 1 µM estradiol; inhibition, % at 25.6 µM; actives 1.3% (n = 86,000); AID 633;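 active means compounds whose percent inhibition of the receptor-coactivator binding signal exceeds about 50% in the single-dose screen, limit read from the data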;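 further: 0% = receptor plus peptide wells without compound and 100% = peptide-only wells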
Smad3 inh: blocks human Smad3 binding to FoxH1 peptide | TR-FRET Smad3/Dy647-FoxH1 peptide binding, europium anti-His | inhibition, % at 25 µM | actives 0.29% (n = 88,000) | AID 630;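 active means compounds that reduce the energy-transfer binding signal between the protein and its labelled peptide by more than half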;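 further: 0% = Smad3 plus labelled peptide maximal FRET and 100% = peptide-only background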
Target sequence (P84022 whole entry, looked up): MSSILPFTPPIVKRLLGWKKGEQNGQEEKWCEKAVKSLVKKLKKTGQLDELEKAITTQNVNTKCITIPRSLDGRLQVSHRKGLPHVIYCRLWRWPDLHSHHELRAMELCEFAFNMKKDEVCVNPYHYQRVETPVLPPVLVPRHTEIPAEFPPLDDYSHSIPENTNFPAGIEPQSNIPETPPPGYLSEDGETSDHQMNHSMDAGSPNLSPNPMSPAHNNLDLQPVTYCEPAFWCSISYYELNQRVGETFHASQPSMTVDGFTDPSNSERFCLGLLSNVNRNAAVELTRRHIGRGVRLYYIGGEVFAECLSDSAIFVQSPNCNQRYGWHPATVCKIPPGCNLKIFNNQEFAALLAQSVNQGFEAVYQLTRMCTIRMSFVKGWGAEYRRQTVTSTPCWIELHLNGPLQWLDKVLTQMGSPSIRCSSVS
ERa coact pot: ER-alpha (human) coactivator binding potentiation. P03372. TR-FRET ERalpha-LBD/SRC-Cy5 coactivator binding, 2 h; 100 = basal binding, no effect. coactivator binding (% of control), % at 25.6 µM. actives 1.3% (n = 86,000). AID 639; in the data active means activity above about 200%;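 further: binding measured in presence of low estradiol as agonist stimulus; 0% = peptide alone without receptor and 100% = receptor with peptide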
ERa coact inh: blocks coactivator binding to human estrogen receptor alpha; actives 1.7% (n = 86,000); inhibition, % at 25.6 µM; P03372; TR-FRET ER-alpha LBD / SRC-1 peptide, estradiol-bound; in the data active means inhibition above about 50%;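 further: 0% = receptor plus peptide control and 100% = peptide only without receptor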
* marks the source's active call; other numbers are inactive results; i = inactive; x = not tested or not shown; + = active, no number; [ ] = remark or other dose.

SMILES	PLK1 kinase inh	PLK1 PBD inh	ERb coact inh	Smad3 inh	ERa coact pot	ERa coact inh
C=CCn1c(=O)[nH]c2cc(C(=O)N3CCN(c4ccc(C(C)=O)cc4)CC3)ccc2c1=O	-5	-19	36	-7	106	68*
CCCSc1nnc(NC(=O)c2sc3nc(-c4cccs4)ccc3c2N)s1	-6	-87	x	x	x	x
c1ccc(C[C@@H](Nc2cccnc2)c2ccccc2)cc1	x	x	x	-10	x	x
O=C(Nc1nc(-c2ccccn2)cs1)c1ccc(Br)s1	-6	-2	-11	11	473*	-12
Cc1ccc(C(C)C)c(OCC(O)CN2CC(C)OC(C)C2)c1 (stereo not given)	-6	24	51*[fluorescence artefact?]	-5	97	-2
O=C(COC(=O)c1ccccc1NC(=O)c1ccco1)Nc1ccc2c(c1)OCO2	-9	0	22	-1	88	71*[fluorescence artefact?]
O=C(Nc1ccccc1)c1ccc(N2CCN(c3ccccc3)CC2)c(S(=O)(=O)N2CCOCC2)c1	-10	-12	26	-5	405*[fluorescence artefact?]	31
Cc1nc2scc(-c3cccs3)c2c(=O)n1CC(=O)O	-3	1	x	x	x	x
Nc1[nH]c(=O)nc2c1ncn2[C@H]1O[C@H](CO)[C@@H](O)[C@@H]1O	x	x	x	-6	x	x
COC(=O)c1cc2sc(Cl)cc2n1CC(=O)NCCC(C)C	-3	-5	0	i	226*[fluorescence artefact?]	-4
CCOc1ccc2nc(NCCNC(=O)Nc3ccccc3)c(C#N)cc2c1	-10	-23	-1	15	89	3
Cc1ccc(-c2nc3ccccc3o2)cc1NC(=O)c1ccc2c(c1)OCO2	0	15	1	10	266*	31
O=C(Oc1ccc(-c2cnc3ccccc3n2)cc1)c1ccc(Br)o1	-12	-5	23	-79	489*	35
Cc1cc(C)c(NC(=O)CSc2nc3ccc(NC(=O)CSc4nnnn4Cc4ccccc4)cc3s2)c(C)c1	-9	7	7	2	114	67*
C1CCN(CC[C@@H]2CCCCN2)CC1	x	x	x	5	x	x
CCOC(=O)CNC(=O)CSc1ncnc2c1cnn2Cc1ccccc1	-7	15	5	11	69	0
CC1CCC2(CC1)N=C(N)Nc1nc3ccccc3n12 (stereo not given)	5	1	4	-4	38	63*[fluorescence artefact?]
Cc1c(C(=O)NCCCN2CCCC2=O)oc2ccc(S(=O)(=O)N3CCOCC3)cc12	x	x	-9	-14	123	-1
C[C@H]1[C@H](C)CC[C@@]2(C(=O)O)CC[C@@]3(C)C(=CC[C@H]4[C@]5(C)C[C@H](O)[C@@H](O)[C@@](C)(CO)[C@H]5[C@H](O)C[C@@]43C)[C@H]12	x	x	x	86*	x	x
Cc1nc2sc(C(c3ccco3)N3CCC(Cc4ccccc4)CC3)c(O)n2n1 (stereo not given)	x	x	2	-1	98	5
COCCNC(=O)c1ccc(CS(=O)(=O)c2ccc(C)cc2)o1	-15	-4	3	-3	126	-6
Cn1c(=O)c2c(nc(SCC(=O)c3cccs3)n2Cc2ccc(F)cc2)n(C)c1=O	-6	-7	35	5	+[fluorescence artefact?]	9
CCCCc1ccc(NC(=O)OC)cc1	x	x	19	9	531*[fluorescence artefact?]	-11
CCOc1ccc(N=C2NC(=O)S/C2=C\c2ccc(OC)cc2)cc1	-11	6	50*	3	194	67*
CCCCC(CC)Cn1c(N)c(C#N)c2nc3ccccc3nc21 (stereo not given)	-12	4	x	x	x	x
SMILES	PLK1 kinase inh	PLK1 PBD inh	ERb coact inh	Smad3 inh	ERa coact pot	ERa coact inh
O=S(=O)(O)[C@@H](c1ccccc1)[C@@H](O)c1ccccc1	x	x	x	2	x	x
COc1cc(OC)cc(-c2nc(-c3ccccc3OC)no2)c1	-4	10	-5	4	488*[fluorescence artefact?]	-2
COc1cc(-c2nc(-c3ccccc3)c(-c3cccs3)[nH]2)cc(OC)c1OC	-5	-2	-5	8	252*	18
COc1ccc(CC(NC(C)=O)C(=O)NC2CCN(c3nc(C)cc(C)c3C#N)CC2)c(OC)c1 (stereo not given)	x	x	8	8	118	-5
Cn1c(=O)c2[nH]c(N=NN3CCN(CCO)CC3)nc2n(C)c1=O	x	x	x	8	x	x
CCN(CC)c1ccc(/C=c2\sc3nnc(-c4ccccc4Cl)n3c2=O)cc1	-26	-239	-3	-17	147	-2
COc1ccc(-c2ccc(-c3noc(-c4cccs4)n3)c(OC)n2)cc1	-158	2	29	3	474*	37
O=C(CSc1nnc(CNc2ccc(Cl)cc2)o1)Nc1nc2ccccc2s1	56*	-8	2	-2	95	6
Cc1ccc(/C=c2\sc3nc(-c4ccco4)nn3c2=O)o1	-3	4	64*[fluorescence artefact?]	0	113	70*
CCOc1ccc(N(CC(=O)N2CCc3ccccc32)S(=O)(=O)c2c(C)noc2C)cc1	-17	-5	-8	9	103	1
COc1cc2c3nnc(-c4ccc(F)cc4)c-3cn(Cc3cccc(C)c3)c2cc1OC	-31	-12	29	1	366*[fluorescence artefact?]	18
Nc1nc(-n2cnnc2)nn1-c1ccccc1	x	x	1	1	97	-9
O=C(Nc1ccc(S(=O)(=O)N2CCCCC2)cc1)c1ccc(CN2CCc3ccccc3C2)cc1	-8	-15	x	x	x	x
Cc1cc2sc(C)[n+](CCCOS(=O)(=O)O)c2cc1C	x	x	x	-3	x	x
O=C(CSc1nnc2scc(-c3ccccc3)n12)NCc1ccc2c(c1)OCO2	8	0	3	2	96	-10
O=C(Nc1ccc(N2CCOCC2)cc1)C1CCCN(S(=O)(=O)c2cccc(C(F)(F)F)c2)C1 (stereo not given)	-4	-8	85*[fluorescence artefact?]	-5	104	-4
O=C(NC1CCCC1)c1ccc2nc(-c3ccco3)c(-c3ccco3)nc2c1	4	37	93*[fluorescence artefact?]	25	11	94*[fluorescence artefact?]
CCOc1ccc(-n2c(SCC(=O)Nc3nccs3)nc3c(c2=O)SCC3)cc1	x	x	48	-11	78	77*[fluorescence artefact?]
c1ccc(CCNCc2ccco2)nc1	x	x	x	7	x	x
Cc1cc(NC(=O)c2ccccc2F)n(-c2nc3ccccc3[nH]2)n1	-7	-17	52*[fluorescence artefact?]	-4	184	53*[fluorescence artefact?]
Cc1cc(C)n2nc(SCc3cc(=O)oc4cc(O)ccc34)nc2n1	-4	2	62*[fluorescence artefact?]	31	99	58*
O=c1[nH]c2ccc(Cl)cc2c(O)c1-c1ccccc1	-2	-1	x	x	x	x

Compound activity (PubChem BioAssay)
